Values joined by “and” are separate entries in the source; they are usually repeats but may differ in a detail not shown here. Identical values can stand only once. Active and inactive are the calls of the source.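 Rule for the calls, unless noted: active = compounds whose cell count with miR-34 switched on is under 0.7 times the count with it off; inactive = the rest.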
How the values were obtained:
[1] = compounds altering viability of human ES cells (AID 493140; call rule not given here;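 note: cells exposed to compounds for four days before counting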); settings: human embryonic stem cell survival screen; stronger effect = higher value
[2] = P. berghei load reduction in hepatocytes – cell-based, HepG2, luciferase luminescence, HepG2 viability, primary screen (AID 624349; in the data active = parasite load remaining mostly below about 12%, no sharp cut-off; inactive = mostly above about 10%;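 note: 100% = mean of DMSO negative control wells on the same plate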); settings: P. berghei liver stage in HepG2, luciferase luminescence, concentration not given here; parasite load remaining: stronger effect = lower value; viability: measured here: HepG2 viability without parasites
[3] = Wnt pathway potentiators raising nuclear beta-catenin – imaging, WNT3A-conditioned medium, mouse C2C12, NPC library, primary screen (AID 1117326; in the data active = nuclear beta-catenin stimulation mostly above about 4.2%, no sharp cut-off; inactive = mostly below about 10%); settings: stronger effect = higher value
[4] = stimulators of insulin release from INS-1E, primary screen, cell-based, 5 mM glucose, NPC library (AID 1117329;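 active = compound raises insulin release from rat beta cells at 5 mM glucose, no numeric limit stated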); settings: rat INS-1E insulin secretion, at 10 µM, stronger effect = higher value
[5] = growth inhibition of GSK3B-pretreated HCT116 cells – cell-based, CellTiter-Glo, 0.2 to 20 µM (AID 1117336;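 active = compounds lowering colon cancer cell viability after pretreatment blocking the GSK3B kinase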); settings: HCT116 viability after GSK3B inhibitor, at 20 µM, stronger effect = higher value
[6] = inhibition of endothelial tube formation, primary screen, imaging, VEGF stimulated, CD31 staining, tube area, NPC library (AID 1117340;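 active = compound that reduces growth-factor-driven endothelial tube area in a mixed cell culture, no cutoff stated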); settings: VEGF-stimulated ADSC/ECFC co-culture, at 10 µM, stronger effect = higher value
[7] = GLP1 release stimulators, primary, NCI-H716, NPC library (AID 1117341;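 active = compound raises GLP1 secretion from the human gut endocrine cells, with no numeric limit stated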); settings: NCI-H716 cells, at 10 µM, stronger effect = higher value
[8] = HCT116 colon cancer cell growth inhibition, primary screen, CellTiter-Glo luminescence, NPC library (AID 1117342;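 active = compounds that lower survival of HCT116 colon cancer cells in the luminescence readout, no numeric limit stated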); settings: at 20 µM (top of the series)
[9] = reduced SW480 viability measured with CellTiter-Glo, NPC library, primary (AID 1117343;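 active = compounds that lower viability of the colon cancer cells in the luminescence readout, with no numeric limit stated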); settings: CellTiter-Glo luminescence; at 20 µM (top of the series) unless noted
[10] = NPC library primary testing for decreased DLD-1 cell viability via CellTiter-Glo (AID 1117346;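 active = compounds that lower survival of DLD-1 colon cancer cells in the luminescence readout, no cutoff given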); settings: DLD-1 viability, CellTiter-Glo luminescence; at 20 µM (top of the series)
[11] = EMT-state selective cytotoxicity in co-culture – imaging, PC-3E GFP, TEM4-18 mCherry, primary screen (AID 1345086;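 active = compounds killing one labelled cell type while sparing the other, by normalised counts and ratio limits, not self-fluorescent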;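 for all read-outs here: cells exposed to compound for 72 h before imaging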;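 for red/green cell ratio (normalised): normalised mesenchymal count divided by normalised epithelial count so high means epithelial killing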); settings: PC-3E GFP / TEM4-18 mCherry co-culture, imaging cell counts, at 1 µM; for red/green cell ratio (normalised): actives lie on both sides, counts scaled to control wells, 1 = unselective
[12] = viability loss with induced miR-34 in A549 – imaging, A549 dox-inducible miR-34, nuclei and caspase counts, primary screen (AID 1347080); settings: A549 miR-34 inducible, Hoechst nuclei count, 48 h
[13] = MELAS cybrid and Rieske KO viability enhancers – cell-based, MELAS cybrids, Rieske KO mouse fibroblasts, CellTiter-Glo, primary screen (AID 1508586;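 active = mean z-score across replicates of 1.96 or higher in either the MELAS or the Rieske mutant cell line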;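 note: z relative to plate mean and SD of compound and empty wells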); settings: low glucose
[14] = target: NAD(+) hydrolase SARM1 (Homo sapiens) (UniProt Q6SZW1); test: blocking NAD cleavage by SARM1 SAM-TIR – cell lysate, NAD-Glo luminescence (AID 1508614;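 active = compound whose remaining NAD level is above about 45 nM, limit read from the data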;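 note: higher remaining NAD means stronger inhibition of SARM1 NADase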); settings: SAM-TIR HEK293T lysate NADase, at 1 µM, stronger effect = higher value
NAD(+) hydrolase SARM1 (Homo sapiens), sequence (Q6SZW1 whole entry, looked up): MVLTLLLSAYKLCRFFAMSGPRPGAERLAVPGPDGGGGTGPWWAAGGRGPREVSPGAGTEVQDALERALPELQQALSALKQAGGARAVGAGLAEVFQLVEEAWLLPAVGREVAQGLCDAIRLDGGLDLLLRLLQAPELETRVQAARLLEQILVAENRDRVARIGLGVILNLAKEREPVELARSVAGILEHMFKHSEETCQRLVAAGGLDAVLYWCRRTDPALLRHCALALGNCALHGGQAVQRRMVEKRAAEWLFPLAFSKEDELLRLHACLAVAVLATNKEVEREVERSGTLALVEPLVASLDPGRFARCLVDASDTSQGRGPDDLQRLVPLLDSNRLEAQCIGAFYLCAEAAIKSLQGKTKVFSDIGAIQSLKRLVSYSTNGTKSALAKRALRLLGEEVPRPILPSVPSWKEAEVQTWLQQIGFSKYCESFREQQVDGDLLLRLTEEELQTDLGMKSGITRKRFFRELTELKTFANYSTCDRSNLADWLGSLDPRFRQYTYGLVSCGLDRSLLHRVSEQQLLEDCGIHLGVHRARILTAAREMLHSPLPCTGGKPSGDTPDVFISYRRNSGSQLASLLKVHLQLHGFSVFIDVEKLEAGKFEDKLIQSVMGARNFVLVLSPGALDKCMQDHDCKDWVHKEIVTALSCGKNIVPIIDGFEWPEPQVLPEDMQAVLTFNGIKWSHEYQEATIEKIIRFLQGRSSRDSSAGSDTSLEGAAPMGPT

[15] = growth inhibition, single agent or in combination, cell-based, chromothripsis tumors, cisplatin or BGB combos (AID 1671449; in the data active = inhibition above about 80%;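 note: cells exposed for 96 hours; 0% = vehicle DMSO and 100% = killing by high DMSO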); settings: LFS_MB_P medulloblastoma cells
[16] = growth inhibition, single agent and combos, cell-based, chromothripsis tumors, cisplatin or BGB combos (AID 1671450; in the data active = inhibition above about 80%;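 note: cells exposed to compound for four days; 0% = vehicle DMSO and 100% = cell killing by high DMSO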); settings: HDN33 neuroblastoma cells, stronger effect = higher value
[17] = growth inhibition, single agents and combos, ICB984, cell-based, cisplatin or BGB combos, synergistic combos for chromothripsis tumors (AID 1671451; call rule not given here;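 note: cells exposed for 96 hours before readout; 0% = vehicle DMSO and 100% = killing by high DMSO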); settings: ICB984 medulloblastoma cells, drug combinations, stronger effect = higher value
[18] = growth inhibition, single agents and combos, HTB85, cell-based, BGB or cisplatin IC20 combos, synergistic combos for chromothripsis tumors (AID 1671453; in the data active = inhibition above about 80%;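 note: cells exposed for 96 hours before readout; 0% = vehicle DMSO and 100% = high DMSO killing control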); settings: HTB85 osteosarcoma cells, drug combinations, stronger effect = higher value
[19] = growth inhibition, MDA-MB-436, cell-based, BGB or cisplatin combos, synergistic combos for chromothripsis tumors (AID 1671458; call rule not given here;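 note: cells exposed for 96 hours; 0% = vehicle DMSO and 100% = killing by high DMSO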); settings: MDA-MB-436 breast carcinoma growth inhibition, drug combinations, stronger effect = higher value
[20] = measured here: epithelial PC-3E GFP cell survival
[21] = measured here: mesenchymal TEM4-18 mCherry cell survival
[22] = stronger effect = lower value, cell number ratio, induced over uninduced
[23] = measured here: relative caspase fold change +Dox/-Dox
[24] = measured here: total cells with miR-34 induction, stronger effect = lower value
[25] = measured here: total cells without miR-34 induction
[26] = MELAS cybrid survival, CellTiter-Glo 48 h, stronger effect = higher value
[27] = Rieske KO mouse fibroblast survival, CellTiter-Glo 72 h

For `CC1CC(OC(=O)c2ccccc2O)CC(C)(C)C1` (centres undefined), the survival [1] was 6 (inactive), the parasite load remaining [2] was 86.4% (inactive) and 63% (inactive) and the viability [2] was 75.8% and 101%. The nuclear beta-catenin stimulation ([3]; at 10 µM) was 1.8% (inactive), the nuclear beta-catenin stimulation ([3]; stimulation, at 2 µM) was -0.1% and the insulin secretion stimulation [4] was 0% (inactive). For the same compound, the viability decrease [5] was -63.6% (inactive), the tube area decrease [6] was 4.9% (inactive) and the GLP1 secretion stimulation [7] was -7.6% (inactive). For the same compound, the inhibition of viability [8] was 9.33% (inactive), the viability decrease (inhibition) [9] was 6% (inactive) and the viability decrease (inhibition) [10] was -0.4% (inactive). For the same compound, the red/green cell ratio (normalised) [11] was 1.12 (inactive), the normalised cell number [11, 20] was 1.37 and the normalised cell number [11, 21] was 1.53. The fold change [12, 22] was 0.96 (inactive) and 0.853 (inactive), the fold change [12, 23] was 0.489 and 3.24 and the cell count [12, 24] was 9060 and 10300. The cell count [12, 25] was 9440 and 12000, the z-score [13, 26] was -0.66 (inactive) and the z-score [13, 27] was -0.623. For the same compound, the remaining NAD [14] was 10 nM (inactive).

For `CCCCOc1cc(C(=O)OCCN(CC)CC)ccc1N`, the survival [1] was 11.5 (inactive), the parasite load remaining [2] was 22.4% (inactive) and 92.2% (inactive) and the viability [2] was 49.5% and 89.9%. The nuclear beta-catenin stimulation ([3]; at 10 µM) was 1.9% (inactive), the nuclear beta-catenin stimulation ([3]; stimulation, at 2 µM) was 3.9% and the insulin secretion stimulation [4] was 50.7% (active). For the same compound, the viability decrease [5] was 45.5% (inactive), the tube area decrease [6] was 14.2% (inactive) and the GLP1 secretion stimulation [7] was 7.1% (inactive). For the same compound, the inhibition of viability [8] was 66% (active), the viability decrease (inhibition) [9] was 51.8% (active) and the viability decrease (inhibition) [10] was 81.6% (active). For the same compound, the red/green cell ratio (normalised) [11] was 0.93 (inactive), the normalised cell number [11, 20] was 1.02 and the normalised cell number [11, 21] was 0.95. For the same compound, the fold change [12, 22] was 0.886 (inactive) and 0.893 (inactive) and 0.93 (inactive), the fold change [12, 23] was 1.39 and 0.433 and 0.883 and the cell count [12, 24] was 8530 and 8120 and 7780. The cell count [12, 25] was 9620 and 9090 and 8360, the z-score [13, 26] was 0.206 (inactive) and -0.26 (inactive) and 0.345 (inactive) and the z-score [13, 27] was -0.405 and -0.149 and 0.0628. The remaining NAD [14] was 10 nM (inactive).

In the case of `Nc1ccc2cc3ccc(N)cc3nc2c1`, the nuclear beta-catenin stimulation ([3]; at 10 µM) is reported as 164% (active), the nuclear beta-catenin stimulation ([3]; stimulation, at 2 µM) is reported as 9.1% and the insulin secretion stimulation [4] is reported as 24% (active). The viability decrease [5] was 42% (active), the tube area decrease [6] was -95.9% (inactive) and the GLP1 secretion stimulation [7] was 11.8% (inactive). The inhibition of viability [8] was 104% (active), the viability decrease (inhibition) [9] was 106% (active) and the viability decrease (inhibition) [10] was 45.9% (active). The red/green cell ratio (normalised) [11] was 0.58 (inactive), the normalised cell number [11, 20] was 0.74 and the normalised cell number [11, 21] was 0.43. For the same compound, the fold change [12, 22] was 0.846 (inactive) and 0.958 (inactive), the fold change [12, 23] was 0.821 and 1.18 and the cell count [12, 24] was 1150 and 2160. The cell count [12, 25] was 1360 and 2260, the z-score [13, 26] was 2.13 (active) and the z-score [13, 27] was -2.97. For the same compound, the remaining NAD [14] was 10 nM (inactive), the inhibition ([15]; at 0.5 µM, stronger effect = higher value) was -32.2% (inactive) and the inhibition ([15]; measured here: combination with BGB IC20, at 0.005 µM) was 13.5%. The inhibition ([15]; measured here: combination with BGB IC40, at 0.005 µM) was -11.3%, the inhibition ([15]; measured here: combination with BGB IC40, at 0.05 µM) was 22.5% and the inhibition ([15]; measured here: combination with cisplatin, at 0.5 µM, stronger effect = higher value) was -47.3%. The inhibition ([15]; measured here: combination with cisplatin, at 5 µM, stronger effect = higher value) was 91.6%, the inhibition ([16]; BGB combo, at 5 µM) was 96.4% and the inhibition ([16]; at 0.5 µM) was -6.06% (inactive). The inhibition ([16]; cisplatin combo, at 5 µM) was 99.6%, the inhibition ([16]; measured here: with BGB IC20 combination, at 0.5 µM) was 5.24% and the inhibition ([16]; measured here: with cisplatin IC20 combination, at 0.5 µM) was -17.9%. It also gave an inhibition ([16]; single agent, at 5 µM) of 97.6%, an inhibition ([17]; BGB IC20 combo, at 0.005 µM) of -22.1% and an inhibition ([17]; BGB IC40 combo, at 0.005 µM) of -20.5%. For the same compound, the inhibition ([17]; BGB IC40 combo, at 0.05 µM) was 98.8%, the inhibition ([17]; at 0.5 µM) was -20.2% (inactive) and the inhibition ([17]; cisplatin combo, at 0.05 µM) was 98.8%. It also gave an inhibition ([17]; cisplatin combo, at 0.5 µM) of -22.1%, an inhibition ([17]; cisplatin combo, at 5 µM) of -11.1% and an inhibition ([17]; measured here: 5 uM single agent, at 5 µM) of -9.35%. The inhibition ([18]; at 0.5 µM) was -33.1% (inactive), the inhibition ([18]; measured here: with BGB IC20, at 0.5 µM) was -40.6% and the inhibition ([18]; measured here: with BGB IC20, at 5 µM) was 79.3%. It also gave an inhibition ([18]; measured here: with cisplatin IC20, at 0.5 µM) of -43.3%, an inhibition ([18]; measured here: with cisplatin IC20, at 5 µM) of 99.3% and an inhibition ([18]; single agent, at 5 µM) of 84.4%. The inhibition ([19]; at 0.5 µM) was 7.24% (inactive), the inhibition ([19]; measured here: BGB combination, at 0.5 µM) was -0.519% and the inhibition ([19]; measured here: BGB combination, at 5 µM) was 92.2%. It also gave an inhibition ([19]; measured here: cisplatin combination, at 0.5 µM) of -19.4% and an inhibition ([19]; measured here: cisplatin combination, at 5 µM) of 97.5%.

— PubChem BioAssay
